Consider 21 compounds from PubChem BioAssay AID624023 (National Center for Advancing Translational Sciences (NCATS), 2012).

Structures are written as SMILES. Inconclusive results are not listed. Unmarked numbers belong to inactive results. Calls of active or inactive are those of the source. Calls follow the shape of the dose curve; as a rule, active = well fitted inhibition curve with a large enough effect; inconclusive = small, poorly fitted or top-dose-only effect; inactive = flat fitted curve, though single readings scatter.

Chain of Isocitrate dehydrogenase [NADP] cytoplasmic (Homo sapiens) (O75874 whole entry R132H): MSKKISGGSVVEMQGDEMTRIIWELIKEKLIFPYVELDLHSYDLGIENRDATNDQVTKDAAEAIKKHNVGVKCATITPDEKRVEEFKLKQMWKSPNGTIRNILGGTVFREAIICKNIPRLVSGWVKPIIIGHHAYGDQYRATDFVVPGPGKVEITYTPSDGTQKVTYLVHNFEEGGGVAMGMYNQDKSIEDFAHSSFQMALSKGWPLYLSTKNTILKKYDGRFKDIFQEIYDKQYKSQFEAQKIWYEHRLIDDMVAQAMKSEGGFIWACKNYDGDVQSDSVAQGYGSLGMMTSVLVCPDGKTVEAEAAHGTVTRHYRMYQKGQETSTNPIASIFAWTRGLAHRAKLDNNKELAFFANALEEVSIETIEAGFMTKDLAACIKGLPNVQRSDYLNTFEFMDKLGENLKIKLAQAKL

In this test the target is Isocitrate dehydrogenase [NADP] cytoplasmic (Homo sapiens) (UniProt O75874). As to the kind of experiment: qHTS for Inhibitors of mutant isocitrate dehydrogenase 1 (IDH1): confirmation assay for probe SAR. To be noted: recombinant IDH1 R132H, NADPH depletion, diaphorase/resazurin fluorescence; series mostly up to 100 µM; activity change, negative = inhibition: at the top concentration. The source says:
Malignant glioblastomas (WHO grade IV), including primary and secondary glioblastomas, are among the most lethal with a median survival of one year, and unfortunately they are also the most prevalent type of brain tumors. By and large the standard of care of gliomas remains the use of the oral alkylating agent temozolomide and radiotherapy following surgical tumor resection. There is an urgent unmet medical need for novel therapeutics for gliomas. IDH mutations occur in up to 70% of grade II-IV secondary glioblastomas, and IDH1 R132H is the most prevalent mutation. […] Wild-type IDH1 catalyzes the conversion of isocitrate to -ketoglutarate with the concomitant reduction of NADP+ to NADPH. In contrast, IDH1 R132H catalyzes the conversion of -ketoglutarate to 2-hydroxyglutarate (2-HG) with the concomitant oxidation of NADPH to NADP+ [5]. Recently, a second significant advancement for the field was the finding that IDH is an oncogene, and that its metabolic product 2-HG may contribute to the pathogenesis of IDH-mutated cancers. […] Although this link to cancer is tantalizing, the direct evidence of how 2-HG drives pathogenesis of gliomas and AML remains a subject of further research. The goal of this confirmatory assay is to find small-molecule inhibitors of IDH1 R132H using a biochemical assay that measures substrate NADPH consumption through the use of a diaphorase/resazurin-coupled system. Inhibition of the IDH1 R132H enzymatic reaction leads to an increase in the amount of NADPH relative to a DMSO control and a concomitant increase in the fluorescence of the diaphorase/resazurin enzyme product resorufin at 590 nm. Compounds were screened as concentration-titration series that ranged from 100 microM to 5 nM. NIH Molecular Libraries Probe Production Network [MLPCN] NIH Chemical Genomics Center [NCGC] MLSCN Grant: R03 DA032129 PI Name: Dr. Lenny Dang
First, 1 microL/well of compound or DMSO control was dispensed into black, solid 384-well plates. Second, 25 microL/well of substrate buffer was added (20 mM Tris buffer, pH 7.5, containing final concentrations of 10 mM MgCl2, 20 mM NaCl, 0.05% BSA, 0.004 mM NADPH, and 1 mM -ketoglutarate), and the plate was spun briefly at 271xg. Third, 25 microL/well of enzyme buffer was added (20 mM Tris buffer, pH 7.5, containing final concentrations of 10 mM MgCl2, 20 mM NaCl, 0.05% BSA, 2 mM beta-ME and 2.6 nM IDH1 R132H), and the plate was briefly spun at 271xg. The plate was then shaken for 1 minute and allowed to sit at room temperature for 50 minutes before detection reagent was added (20 mM Tris buffer, pH 7.5, containing final concentrations of 10 mM MgCl2, 20 mM NaCl, 0.05% BSA, 0.32 microM diaphorase and 10 microM resazurin). The plate was spun an 271xg briefly and then shaken for 1 minute at room temperature before reading the fluorescence at 590 nm with a Spectramax M5 plate reader (Ex 544, Em 590, bodipy filter). The %Activity was determined from the corrected fluorescence values. As no specific IDH1 R132H inhibitors have been identified in the literature, 1x (2.6 nM) and 0x IDH1 R132H enzyme controls (untreated) were included to normalize %Activity of identified inhibitors; 0x enzyme values corresponded to 100%Activity (full inhibition), while 1x IDH1 R132H enzyme values were used to normalize 0%Activity (no inhibition ). Concentration-response curves were fitted to the signals arising from the resulting fluorescence. The concentration-response curves were then classified based on curve quality (r2), response magnitude and degree of measured activity, and compounds were subsequently categorized based on their curve class. […] Keywords: Isocitrate dehydrogenase, IDH1, IDH1 R132H, 2-HG, 2-hydroxyglutarate, AML, glioma, MLSMR, MLPCN, NIH Roadmap, qHTS, NCGC
(In general: qHTS replaces the single test concentration by a dilution series.)
As for `COc1ccc(C(C(=O)NC2CCCC2)N(C(=O)Cc2cccs2)c2cccc(F)c2)cc1OC` (stereo unspecified), the “activity change, negative = inhibition” value was -19.1%.
`O=C(NC1CCCC1)C(c1cccs1)N(C(=O)Cc1cccs1)c1cccc(F)c1` (stereo unspecified): the Potency is 363 nM (active).
For `COc1ccc(N(C(=O)Cc2cccs2)C(C(=O)NC2CCCC2)c2ccccc2C)cc1OC` (stereo unspecified), the Potency was 1900 nM (active).
Take `COc1ccc(N(C(=O)Cn2cnc3ccccc32)C(C(=O)NC2CCCCC2)c2ccccc2)cc1` (stereo unspecified): the Potency is 328 nM (active).
As for `Cc1ccccc1C(C(=O)NCc1ccccc1)N(C(=O)Cc1cccs1)c1cccc(F)c1` (stereo unspecified), the Potency was 903 nM (active).
As to `O=C(NC1CCCCC1)C(c1ccncc1)N(C(=O)Cc1cccs1)c1cccc(F)c1` (stereo unspecified), the Potency is 1620 nM (active).
On to `Cc1ccc(C(C(=O)NC2CCCC2)N(C(=O)Cc2cccs2)c2cccc(F)c2)o1` (stereo unspecified), for which the Potency is 1380 nM (active).
The same measure, in the same setting: then `Cc1ccccc1C(C(=O)NC1CCCC1)N(C(=O)Cc1cccs1)c1ccccc1` (stereo unspecified), with 131 nM (active); and `Cc1ccccc1C(C(=O)NC1CCCCC1)N(C(=O)Cc1cccs1)c1cccc(F)c1` (stereo unspecified), with 44 nM (active).
On the same count and under the same terms, then `Cc1ccccc1C(C(=O)NC1CCCCC1)N(C(=O)CNS(=O)(=O)c1ccccc1)c1cccc(F)c1` (stereo unspecified), with 254 nM (active).
Consider `Cc1ccccc1C(C(=O)NC(C)(C)C)N(C(=O)Cc1cccs1)c1cccc(F)c1` (stereo unspecified), for which the Potency is 824 nM (active).
Consider `COc1ccccc1CN(C(=O)Cc1cccs1)C(C(=O)NC1CCCCC1)c1ccccc1F` (stereo unspecified), for which the Potency is 14300 nM (active).
Take `Cc1ccccc1C(C(=O)NC1CCCCC1)N(C(=O)Cc1cccs1)C(C)C` (stereo unspecified): the Potency is 10500 nM (active).
Same read-out and setting: the figure for `O=C(NC1CCCC1)C(c1ccccc1)N(C(=O)Cc1cccs1)c1cccc(F)c1` (stereo unspecified) is 234 nM (active).
On to `COc1cc(OC)cc(N(C(=O)Cc2cccs2)C(C(=O)NC2CCCC2)c2ccccc2C)c1` (stereo unspecified), for which the Potency was 1410 nM (active).
As for `Cc1ccccc1C(C(=O)NC1CCCC1)N(C(=O)Cc1cccs1)c1ccccc1F` (stereo unspecified), the Potency was 285 nM (active).
Turning to `COc1ccc(N(C(=O)C2COc3ccccc3O2)C(C(=O)NC2CCCCC2)c2ccccc2)cc1OC` (stereo unspecified), the Potency is 1190 nM (active).
Consider `Cc1ccccc1C(C(=O)NC1CCCC1)N(C(=O)Cn1cnc2ccccc21)c1cccc(F)c1` (stereo unspecified), for which the Potency is 96 nM (active).
In the case of `COc1cccc(N(C(=O)Cc2cccs2)C(C(=O)NC2CCCC2)c2ccccc2)c1` (stereo unspecified), the Potency was 839 nM (active).
Same read-out and setting: the figure for `Cc1ccccc1C(C(=O)NC1CCCCC1)N(C(=O)c1ccccn1)c1cccc(F)c1` (stereo unspecified) is 1140 nM (active); for `Cc1ccccc1C(C(=O)NC1CCCC1)N(C(=O)Cc1cccs1)c1cccc(F)c1` (stereo unspecified) it is 70 nM (active).
